Calls of active or inactive are those of the source. How the source made its calls: active means hit-call score of the fitted dose curve at least 0.9, where 1 is the maximum; inactive means score below 0.9.
How the values were obtained:
[1] = ATG_E_Box_CIS: Attagene CIS-FACTORIAL HepG2 Assay for human Enhancer Box (E-box) (AID 2282936); details: HepG2 E-box cis-reporter transcription, actives raise or lower the signal
Method in brief: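 In this cell-based setup, HepG2 cells bearing transfected promoter-driven reporter units were exposed to chemicals for 24 h; reporter transcripts were amplified, 6-FAM-labelled, cut with HpaI and sized by capillary electrophoresis.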

[2] = ATG_M_61_CIS: Attagene CIS-FACTORIAL HepG2 Assay for M61 Transcription Factor (Internal Marker) (AID 2282937); details: HepG2 Attagene CIS-FACTORIAL M61 internal marker reporter; actives raise or lower the signal
Method in brief: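 This endpoint serves as an internal background control within a multiplexed HepG2 cis-reporter panel. Cells are exposed for 24 h; reporter mRNA is amplified, fluorescently labelled and sized by capillary electrophoresis, with DMSO as negative control.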

[3] = ATG_EGR_CIS: Attagene CIS-FACTORIAL HepG2 Assay for human Early Growth Response 1 (EGR1) (AID 2282938); details: HepG2 Attagene CIS-FACTORIAL EGR reporter mRNA; actives raise or lower the signal
Method in brief: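 HepG2, transient MRTU transfection (cis promoters), 24 h compound. RNA → RT (oligo-dT) → PCR → 6-FAM labelling → HpaI cut → CE fluorescence. Bidirectional fit, DMSO baseline.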

[4] = ATG_M_19_CIS: Attagene CIS-FACTORIAL HepG2 Assay for M19 Transcription Factor (Internal Marker) (AID 2282939); details: HepG2 Attagene CIS-FACTORIAL M19 internal marker reporter; actives raise or lower the signal
Method in brief: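 Background-control endpoint from a multiplexed HepG2 reporter panel. Cells carrying cis-regulated reporter constructs are treated 24 h, then reporter transcripts are amplified, fluorescently labelled and sized by capillary electrophoresis. DMSO defines baseline.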

[5] = ATG_ERE_CIS: Attagene CIS-FACTORIAL HepG2 Assay for Estrogen Response Element (ERE) (AID 2282940); details: HepG2 ERE cis-reporter, Attagene RNA transcript; actives raise or lower the signal
Method in brief: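 Cells used were human hepatoma HepG2, transfected with multiple reporter transcription units under cis-regulatory promoters. Reporter mRNA, read 24 h post-dosing via fluorescent RT-PCR products on capillary electrophoresis, was fitted bidirectionally relative to DMSO.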

[6] = ATG_Ets_CIS: Attagene CIS-FACTORIAL HepG2 Assay for human Erythroblast Transformation Specific (ETS) (AID 2282941); details: HepG2 ETS cis-reporter transcription, actives raise or lower the signal
Method in brief: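 RT-PCR/capillary electrophoresis fluorescence read-out of reporter mRNA; HepG2 transient multi-reporter transfection; 24 h compound exposure; gain or loss of signal fitted bidirectionally relative to DMSO.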

[7] = target: Hepatocyte nuclear factor 3-beta (Homo sapiens) (UniProt Q9Y261); test: ATG_FoxA2_CIS: Attagene CIS-FACTORIAL HepG2 Assay for human Forkhead box A2 (FOXA2) (AID 2282942); details: HepG2 cis-reporter transcription factor activity, 24 h; actives raise or lower the signal
Sequence of Hepatocyte nuclear factor 3-beta (Homo sapiens) (Q9Y261 whole entry, looked up): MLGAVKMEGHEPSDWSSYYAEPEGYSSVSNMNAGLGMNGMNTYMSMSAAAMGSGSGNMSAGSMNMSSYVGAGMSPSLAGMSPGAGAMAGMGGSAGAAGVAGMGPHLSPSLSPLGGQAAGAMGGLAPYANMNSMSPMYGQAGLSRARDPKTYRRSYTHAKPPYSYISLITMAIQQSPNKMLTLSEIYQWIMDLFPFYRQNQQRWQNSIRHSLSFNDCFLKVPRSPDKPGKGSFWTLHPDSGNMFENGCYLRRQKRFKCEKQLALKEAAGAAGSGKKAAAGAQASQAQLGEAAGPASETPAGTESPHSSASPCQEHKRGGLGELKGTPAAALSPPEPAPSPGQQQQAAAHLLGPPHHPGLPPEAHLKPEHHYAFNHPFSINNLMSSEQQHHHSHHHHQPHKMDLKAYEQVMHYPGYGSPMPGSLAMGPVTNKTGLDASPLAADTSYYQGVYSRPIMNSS
Method in brief: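 Cells: HepG2, transient multiplex reporter transfection. Exposure 24 h. Detection: reporter-specific RT-PCR, fluorescent labelling, restriction digest, capillary electrophoresis. Analysis: bidirectional curve fit, DMSO as negative control.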

[8] = ATG_FoxO_CIS: Attagene CIS-FACTORIAL HepG2 Assay for human Forkhead box O (FoxO) (AID 2282943); details: HepG2 Attagene cis-reporter, FoxO element, mRNA; actives raise or lower the signal
Method in brief: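 Transfected HepG2 reporter cells exposed to test chemical for 24 h; reporter RNA measured by reverse transcription, PCR and fluorescent capillary electrophoresis; curves fitted for increases and decreases against DMSO.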

[9] = ATG_GATA_CIS: Attagene CIS-FACTORIAL HepG2 Assay for human GATA Binding Protein (AID 2282944); details: HepG2 GATA cis-element reporter, Attagene multiplex mRNA; actives raise or lower the signal
Method in brief: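 Endogenous transcription factor activity was captured through cis-promoter-driven reporters in transfected HepG2 cells. After 24 h exposure, reporter transcripts were quantified by RT-PCR with fluorescent capillary electrophoresis, and responses fitted both directions against DMSO.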

[10] = ATG_GLI_CIS: Attagene CIS-FACTORIAL HepG2 Assay for human Zinc Finger Protein GLI1 (AID 2282945); details: HepG2, Attagene cis-factorial reporter mRNA, GLI element; actives raise or lower the signal
Method in brief: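 Transiently transfected HepG2 cells report endogenous transcription factor activity via cis-element-driven reporter units. After 24 h compound exposure, reporter mRNA was measured by RT-PCR with capillary electrophoresis; bidirectional fitting against DMSO baseline.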

Compound	outcome [1]	outcome [2]	outcome [3]	outcome [4]	outcome [5]	outcome [6]	outcome [7]	outcome [8]	outcome [9]	outcome [10]	AC50 [1]	AC50 [5]	AC50 [3]	AC50 [10]	AC50 [6]
O=C1OC(=O)c2cc(Oc3ccc4c(c3)C(=O)OC4=O)ccc21	inactive	inactive	inactive	inactive	inactive	inactive	inactive	inactive	inactive	inactive	–	–	–	–	–
C=CC(C)(C)C	inactive	inactive	inactive	inactive	inactive	inactive	inactive	inactive	inactive	inactive	–	–	–	–	–
CCOC(F)(F)C(F)(F)C(F)(F)C(F)(F)F	inactive	inactive	inactive	inactive	inactive	inactive	inactive	inactive	inactive	inactive	–	–	–	–	–
CCCCCCCOC(=O)CCC	inactive	inactive	inactive	inactive	inactive	inactive	inactive	inactive	inactive	inactive	–	–	–	–	–
Nc1ccc(N)c(Cl)c1	–	inactive	inactive	inactive	–	inactive	inactive	inactive	inactive	inactive	33.5 µM (active)	2.65 µM (active)	–	–	–
COCCCOCCCOC	inactive	inactive	inactive	inactive	inactive	inactive	inactive	inactive	inactive	–	–	–	–	–	–
Cc1cnc(NC(=O)C2=C(O)c3ccccc3S(=O)(=O)N2C)s1	inactive	inactive	inactive	inactive	inactive	inactive	inactive	inactive	inactive	–	–	–	–	–	–
CCCCCCCCCCCSCC(=O)O	–	inactive	–	inactive	inactive	inactive	inactive	inactive	inactive	inactive	100 µM (active)	–	82.6 µM (active)	–	–
CC(=O)NS(=O)(=O)c1ccc(N)cc1	inactive	inactive	inactive	inactive	inactive	inactive	inactive	inactive	inactive	–	–	–	–	–	–
CCCCCCCCCCCCCOP(=O)(O)O	inactive	inactive	inactive	inactive	inactive	inactive	inactive	inactive	inactive	–	–	–	–	–	–
O=C(Nc1cccc(C(F)(F)F)c1)c1cc(Br)cc(Br)c1O	–	inactive	–	inactive	inactive	inactive	inactive	inactive	inactive	–	77.6 µM (active)	–	25.5 µM (active)	83 µM (active)	–
Cc1c(C)c([N+](=O)[O-])c(C(C)(C)C)c([N+](=O)[O-])c1C	inactive	inactive	inactive	inactive	inactive	inactive	inactive	inactive	inactive	inactive	–	–	–	–	–
CCC(Cc1ccccc1)(C(=O)c1ccc(N2CCOCC2)cc1)N(C)C (stereo unspecified)	–	inactive	–	inactive	–	inactive	inactive	inactive	inactive	–	17 µM (active)	5.54 µM (active)	31.6 µM (active)	–	–
O=C(c1ccc(O)cc1)c1ccc(O)cc1O	inactive	inactive	inactive	inactive	–	inactive	inactive	inactive	–	–	–	0.84 µM (active)	–	–	–
CCCC(=O)OCc1ccccc1	inactive	inactive	inactive	inactive	inactive	inactive	inactive	inactive	inactive	inactive	–	–	–	–	–
O=C1CCCCCCCCCCC(=O)OCCO1	inactive	inactive	inactive	inactive	inactive	inactive	inactive	inactive	inactive	inactive	–	–	–	–	–
CC(C)(C)c1n[nH]c(=O)n(N)c1=O	inactive	inactive	inactive	inactive	inactive	inactive	inactive	inactive	inactive	inactive	–	–	–	–	–
CC(C)=CCCC(C)C=O (stereo unspecified)	inactive	inactive	inactive	inactive	inactive	inactive	inactive	inactive	inactive	–	–	–	–	–	–
Cc1ccc(OC(=O)CC(C)C)cc1	inactive	inactive	inactive	inactive	inactive	inactive	inactive	inactive	inactive	–	–	–	–	–	–
CCCCCCCC/C=C\CCCCCCCC(=O)O	inactive	inactive	inactive	inactive	inactive	inactive	inactive	inactive	inactive	inactive	–	–	–	–	–
Oc1ccc(Cl)cc1Cc1cc(Cl)ccc1O	inactive	inactive	–	inactive	–	–	inactive	inactive	inactive	–	–	3.04 µM (active)	8.39 µM (active)	–	6.68 µM (active)
CC(=O)OCC(C)OC(C)=O (stereo unspecified)	inactive	inactive	inactive	inactive	inactive	inactive	inactive	inactive	inactive	–	–	–	–	–	–
CC(=O)OC(C)C	inactive	inactive	inactive	inactive	inactive	inactive	inactive	inactive	inactive	–	–	–	–	–	–
C=CC=CC=CCCCCC	inactive	inactive	inactive	inactive	inactive	inactive	inactive	inactive	inactive	inactive	–	–	–	–	–
CCCCC/C=C\C/C=C\CCCCCCCC(=O)OC	inactive	inactive	–	inactive	inactive	inactive	inactive	inactive	inactive	–	–	–	100 µM (active)	–	–
O=C(O)CCCC[C@@H]1SC[C@@H]2NC(=O)N[C@@H]21	inactive	inactive	inactive	inactive	inactive	inactive	inactive	inactive	inactive	–	–	–	–	–	–

From PubChem BioAssay (EPA / NIEHS)
